Screen size: about 5,400 compounds; about 190 (3.5%) showed an effect of 50% or more. This excerpt belongs to a sample that is enriched for strong results.
System: Vero-E6
Assay: primary screen, phospholipidosis by LipidTOX staining; higher = more effect of the substance
Details: 10 µM
Procedure, shortened: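 Drug-induced phospholipidosis detected with HCS LipidTOX Red reagent in Vero-E6 cells. Compounds tested at 10 μM, with amiodarone (10 μM) as positive control and DMSO (0.1 v/v %) as vehicle.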

SMILES	result_ITMP
O=C(NCCN1CCC2(CC1)C(=O)NCN2c1cccc(F)c1)c1ccc2ccccc2c1	55.1%
C[C@@]1(O)[C@H](O)[C@@H](CO)O[C@H]1n1cnc2c(O)nc(N)nc21	7.18%
C1=C/COCc2cc(ccc2OCCN2CCCC2)Nc2nccc(n2)-c2cccc(c2)COC/1	78.8%
N[C@@H](Cc1ccc(I)cc1)C(=O)O	-0.07%
OCCN1CCN(CC/C=C2/c3ccccc3Sc3ccc(C(F)(F)F)cc32)CC1	83.6%
O=C(Nc1ccc(CN2CCOCC2)cc1)c1ccc(-c2cccc(Cl)c2)o1	56.3%
CCCCOc1c(C(=O)c2c(F)cc(C)cc2F)cnc2[nH]ncc12	7.58%
CCC[C@@H]1C[C@@H](C(=O)N[C@@H]([C@H]2O[C@H](SC)[C@H](OP(=O)(O)O)[C@@H](O)[C@H]2O)[C@H](C)Cl)N(C)C1	-1.73%
O=C(O)[C@@H]1C[C@@H](C2CCCCC2)CN1C(=O)CP(=O)(O)CCCCc1ccccc1	-0.11%
NC(=O)OC[C@@H]1[C@H](NC(=O)/C(=N\OCC(=O)[O-])c2csc(N)n2)C(=O)N1S(=O)(=O)[O-]	0.72%
c1ccc(CCCN2CCN(CCOC(c3ccccc3)c3ccccc3)CC2)cc1	15%
O=C([O-])c1ccccc1-c1c2cc(I)c(=O)c(I)c-2oc2c(I)c([O-])c(I)cc12	7.91%
CNC(=O)c1ccccc1Nc1nc(Nc2ccc3c(c2OC)CCC[C@H](N2CCN(CCO)CC2)C3)ncc1Cl	139%
COc1ccc(/C=C\c2cc(OC)c(OC)c(OC)c2)cc1OP(=O)([O-])[O-]	11.6%
CC(C)(C)C(=O)Oc1ccc(S(=O)(=O)Nc2ccccc2C(=O)NCC(=O)[O-])cc1	-1.15%
CN1CCN(CC/C=C2/c3ccccc3Sc3ccc(S(=O)(=O)N(C)C)cc32)CC1	61.9%
OCCN1CCN(CCCN2c3ccccc3Sc3ccc(Cl)cc32)CC1	84.7%
O=C([O-])CCC/C=C\C[C@@H]1[C@@H](/C=C/[C@@H](O)COc2cccc(Cl)c2)[C@H](O)C[C@@H]1O (racemic)	-1.06%
NCCCCCC(O)(P(=O)([O-])O)P(=O)(O)O	-0.14%
O=C(N[C@H](Cc1ccccc1)C(=O)O)c1sc2cc(F)ccc2c1Cl	-1.39%

SMILES	result_ITMP
CCCCCCCCCC(=O)O[C@H]1CC[C@H]2[C@@H]3CCC4=CC(=O)CC[C@@H]4[C@H]3CC[C@]12C	-0.22%
CCN1CCN(C(=O)NC(C(=O)N[C@@H]2C(=O)N3[C@@H]2SC(C)(C)[C@@H]3C(=O)[O-])c2ccccc2)C(=O)C1=O (stereo partly drawn)	-2.05%
Nc1ncnc2c1ncn2C1OC2COP(=O)([O-])OC2C1O (stereo not drawn)	-10.8%
CCOC(=O)c1ccc(-n2cc(Cc3cnc(OCC)nc3)c(=O)nc2SCc2ccc(F)cc2)cc1	-1.15%
CC(C)Oc1ccc(-c2nc(-c3cccc4c3CC[C@@H]4NCCO)no2)cc1C#N	39.4%
COc1cc2ncnc(Nc3ccc(F)c(Cl)c3)c2cc1NC(=O)/C=C/CN1CCCCC1	19.4%
CC(N)Cc1c[nH]c2ccc(O)cc12 (stereo not drawn)	-1.42%
C[C@]12C=CC(=O)C=C1CC[C@@H]1[C@@H]2CC[C@]2(C)OC(=O)CC[C@@H]12	-2.34%
C=C1C(=O)O[C@@H]2[C@H]3C(C)=CC[C@@]34O[C@@]4(C)CC[C@@H]12	2.15%
CC(C(=O)OC1CC2CCC(C1)N2C)c1ccc(Br)cc1 (stereo not drawn)	20.6%
OC1(c2ccc(Cl)c(C(F)(F)F)c2)CCN(CCCC(c2ccc(F)cc2)c2ccc(F)cc2)CC1	36.2%
O=S(=O)([O-])CCSSCCS(=O)(=O)[O-]	-11.7%
COc1ccc(CCN(C)CCc2ccc(OC)c(OC)c2)cc1OC	-1.15%
CCN1/C(=C/C(C)=O)Sc2ccc(OC)cc21	-4.89%
Nc1nc(=O)c2c([nH]1)NC[C@H](CNc1ccc(C(=O)N[C@@H](CCC(=O)[O-])C(=O)[O-])cc1)N2C=O	-7.53%
CSc1ccc2c(c1)N(CCC1CCCCN1C)c1ccccc1S2 (stereo not drawn)	68.1%
CO/N=C(\C(=O)N[C@@H]1C(=O)N2C(C(=O)[O-])=CCS[C@H]12)c1csc(N)n1	-1.89%
CCN(CC)CCOC(=O)C1(c2ccccc2)CCCC1	2.32%
COc1cccc([C@@H](C)NCCCc2ccccc2Cl)c1	70.1%
